This passage reports growth inhibition, inhibition and outcome results from PubChem BioAssay.

A word on the inhibition: it is the change of the read-out against control, counted positive when it falls.

The nature of assay [1]: antimalarial activity against Dd2 strain (AID 2302;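 active = growth inhibition above 50% at the single 2 µM test dose, taken to imply half-maximal potency below 2 µM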;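 note: 0% = DMSO untreated growth and 100% = chloroquine plus artemisinin killed control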). As to conditions: P. falciparum Dd2 in RBCs, LDH growth readout, 72 h; at 2 µM; hits give high values.
Assay [2] is described as follows: human hepatoma cell viability loss – ATP luminescence, cytotoxicity control for P. falciparum antimalarial project, primary screen (AID 2303;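 active = inhibition above 50%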;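 note: 0% = DMSO wells and 100% = digitonin-killed cells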). As to conditions: HepG2 viability, 24-48 h, at 10 µM, hits give high values.
Assay [3] concerns the target L-lactate dehydrogenase (Plasmodium falciparum (isolate CDC / Honduras)) (UniProt Q27743). The assay can be described thus: PfLDH activity inhibition – cell lysate, 3D7 strain, counter-screen for P. falciparum growth inhibition project (AID 2304).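 Note: 0% = vehicle and 100% = reference inhibitor.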 The settings on record: P. falciparum 3D7 crude extract, LDH APAD/NBT absorbance; at 2 µM; hits give high values. A general note: The purpose of a counterscreen is to sort out artefacts and off-target activity.

Assay [4] is described as follows: inhibition of 3D7 malaria parasite growth – strain 3D7 (AID 2306).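 Note: 0% = DMSO wells and 100% = chloroquine plus artemisinin control wells.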 The settings on record: P. falciparum 3D7 erythrocytic growth, LDH absorbance, 72 h; at 2 µM; hits give high values.
Assay [5] addresses Calcium-dependent protein kinase 1 (Plasmodium falciparum (isolate 3D7)) (UniProt P62344). The experiment in a line: PfCDPK1 kinase inhibitors, biochemical, TCAMS library (AID 1159585; cut-off not given, nearly all actives have IC50 up to about 0.98 µM;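 note: inhibitors leave more ATP so luminescence rises with inhibition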). The settings on record: recombinant PfCDPK1, Kinase-Glo ATP depletion luminescence.
The target in assay [6] is Plasmodium falciparum protein kinase 6 (PK6, PF3D7_1337100) (UniProt Q8IDW1). The experiment in a line: PfPK6 kinase inhibitors, biochemical, TCAMS library (AID 1159586). The settings on record: recombinant PfPK6, Kinase-Glo ATP depletion luminescence.
Sequence of Plasmodium falciparum protein kinase 6 (PK6, PF3D7_1337100) (Q8IDW1 1-305): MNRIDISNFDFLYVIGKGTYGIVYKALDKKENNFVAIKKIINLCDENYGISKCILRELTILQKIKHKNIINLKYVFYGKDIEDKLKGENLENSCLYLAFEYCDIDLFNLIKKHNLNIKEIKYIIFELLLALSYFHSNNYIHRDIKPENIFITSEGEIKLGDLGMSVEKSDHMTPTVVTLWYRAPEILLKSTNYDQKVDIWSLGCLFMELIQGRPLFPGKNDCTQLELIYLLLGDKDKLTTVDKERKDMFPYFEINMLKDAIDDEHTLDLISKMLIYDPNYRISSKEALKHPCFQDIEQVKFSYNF
For assay [7], the target named is Protein kinase 7 (PK7), Plasmodium falciparum 3D7 (PF3D7_0213400) (UniProt Q7YTF7). The assay can be described thus: inhibition of Plasmodium PK7 catalytic activity – biochemical, TCAMS antimalarial set, Kinase-Glo luminescence (AID 1159587). As to conditions: recombinant PfPK7, Kinase-Glo ATP depletion luminescence. A general note: In Kinase-Glo more light means more ATP remaining.
Sequence of Protein kinase 7 (PK7), Plasmodium falciparum 3D7 (PF3D7_0213400) (Q7YTF7 1-343): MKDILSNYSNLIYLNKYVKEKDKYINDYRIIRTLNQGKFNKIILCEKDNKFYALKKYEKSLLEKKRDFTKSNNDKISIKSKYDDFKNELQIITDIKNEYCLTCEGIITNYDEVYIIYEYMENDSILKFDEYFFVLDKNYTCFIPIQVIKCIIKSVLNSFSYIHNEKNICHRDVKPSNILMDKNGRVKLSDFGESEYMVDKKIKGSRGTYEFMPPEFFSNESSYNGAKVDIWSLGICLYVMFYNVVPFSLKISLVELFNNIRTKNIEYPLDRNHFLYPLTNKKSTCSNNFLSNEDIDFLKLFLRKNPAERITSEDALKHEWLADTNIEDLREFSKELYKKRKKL

In assay [8] the target is Calcium-dependent protein kinase 4 (Plasmodium falciparum (isolate 3D7)) (UniProt Q8IBS5). The experiment in a line: PfCDPK4 kinase inhibitors, biochemical, TCAMS library (AID 1159588; cut-off not given, nearly all actives have IC50 up to about 0.91 µM). As to conditions: recombinant PfCDPK4, Kinase-Glo ATP depletion luminescence.
Sequence of Calcium-dependent protein kinase 4 (Plasmodium falciparum (isolate 3D7)) (Q8IBS5 whole entry, looked up): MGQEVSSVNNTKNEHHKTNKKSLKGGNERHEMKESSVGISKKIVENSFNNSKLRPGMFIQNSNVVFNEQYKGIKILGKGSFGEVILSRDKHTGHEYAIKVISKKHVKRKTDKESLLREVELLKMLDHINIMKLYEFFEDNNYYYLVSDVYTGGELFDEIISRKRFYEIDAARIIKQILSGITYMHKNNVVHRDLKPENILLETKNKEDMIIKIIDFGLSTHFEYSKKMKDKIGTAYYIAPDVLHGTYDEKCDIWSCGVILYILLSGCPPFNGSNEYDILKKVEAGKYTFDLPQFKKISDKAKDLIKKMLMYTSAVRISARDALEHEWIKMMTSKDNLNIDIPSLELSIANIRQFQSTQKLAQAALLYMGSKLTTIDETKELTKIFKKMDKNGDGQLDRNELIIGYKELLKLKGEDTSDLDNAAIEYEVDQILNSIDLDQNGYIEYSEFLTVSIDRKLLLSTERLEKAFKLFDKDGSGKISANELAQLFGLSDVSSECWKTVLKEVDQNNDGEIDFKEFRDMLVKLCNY

Unmarked numbers belong to inactive results. For part of these data: Results with a measured potency or affinity are listed apart. Calls of active or inactive are those of the source. Unless noted, the rule behind the calls is not given here.

Sequence of L-lactate dehydrogenase (Plasmodium falciparum (isolate CDC / Honduras)) (Q27743 whole entry, looked up): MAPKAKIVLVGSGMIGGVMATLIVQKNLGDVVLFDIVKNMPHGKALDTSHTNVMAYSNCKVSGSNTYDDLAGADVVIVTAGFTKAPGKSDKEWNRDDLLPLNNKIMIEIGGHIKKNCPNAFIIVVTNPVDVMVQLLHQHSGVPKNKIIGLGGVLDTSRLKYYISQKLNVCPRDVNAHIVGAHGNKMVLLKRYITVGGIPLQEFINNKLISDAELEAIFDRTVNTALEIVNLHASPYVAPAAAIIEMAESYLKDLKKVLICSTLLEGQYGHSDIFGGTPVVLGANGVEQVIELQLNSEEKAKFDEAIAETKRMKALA
Sequence of Calcium-dependent protein kinase 1 (Plasmodium falciparum (isolate 3D7)) (P62344 whole entry, looked up): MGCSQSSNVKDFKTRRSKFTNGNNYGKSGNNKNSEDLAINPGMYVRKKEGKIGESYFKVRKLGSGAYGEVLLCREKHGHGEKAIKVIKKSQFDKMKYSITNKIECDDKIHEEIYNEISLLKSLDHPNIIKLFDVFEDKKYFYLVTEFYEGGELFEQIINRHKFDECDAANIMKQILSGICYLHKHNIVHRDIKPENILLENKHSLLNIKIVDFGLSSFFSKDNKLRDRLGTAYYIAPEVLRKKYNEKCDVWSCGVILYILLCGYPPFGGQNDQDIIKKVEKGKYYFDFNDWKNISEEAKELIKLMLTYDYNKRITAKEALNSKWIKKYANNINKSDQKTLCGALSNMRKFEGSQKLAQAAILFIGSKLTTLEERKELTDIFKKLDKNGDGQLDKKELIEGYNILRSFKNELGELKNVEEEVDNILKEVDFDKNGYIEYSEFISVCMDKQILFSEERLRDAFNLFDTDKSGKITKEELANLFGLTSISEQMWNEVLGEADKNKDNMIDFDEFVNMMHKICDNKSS

For `NC(=O)c1ccc(NCC(=O)Nc2cccc(-c3cccc(-c4nc5ccc(C(F)(F)F)cc5[nH]4)c3)c2)cc1`, the growth inhibition in assay [1] is 41%; in assay [4], 99% (active). Further, the values for the inhibition in assay [2] and in assay [3] were 32% and 1%, respectively. Moreover, the outcome in assay [5], in assay [6], in assay [7] and in assay [8] was inactive.
`Cc1ccc(F)cc1S(=O)(=O)Nc1ccc(CCN2CCC(N3CCCCC3)CC2)cc1`: the growth inhibition was 15% in assay [1] and 99% (active) in assay [4]. Besides, the inhibition in assay [2] was 25%; in assay [3] it was -3%. Further, the outcome in assay [5], in assay [6], in assay [7] and in assay [8] was inactive.
As to `CCNc1cc(C(=O)N[C@@H](Cc2ccccc2)[C@H](O)CNC2CCC(C)(C)CC2)cc(N2CCCCS2(=O)=O)c1`, the growth inhibition in assay [1] is 71% (active); in assay [4] it was 98% (active). Further, the values for the inhibition in assay [2] and in assay [3] were 1% and 3%, respectively. Also, the result in assay [5], in assay [6], in assay [7] and in assay [8] was inactive.
Regarding `O=C(Nc1cccc(Cl)c1Cl)N1CCc2cc3nccc(N4CCN5CCC[C@H]5C4)c3cc21`, the growth inhibition in assay [1] was 100% (active); in assay [4] it was 98% (active). Also, the inhibition is 9% in assay [2] and -1% in assay [3]. Moreover, the outcome in assay [5], in assay [6], in assay [7] and in assay [8] was inactive.
With `Cn1nc(-c2cccc(CN[C@@H]3CCc4ccc(O)cc43)c2)c2cnc(NCCCN3CCCC3)nc21`, the growth inhibition was -2% in assay [1] and 101% (active) in assay [4]. Besides, the inhibition in assay [2] is 9%; in assay [3] it was -3%. Besides, the outcome in assay [5], in assay [6], in assay [7] and in assay [8] was inactive.
In the case of `CCOC(=O)CN(c1ccc(Br)cc1OCCOc1cc(Br)ccc1N(CC(=O)OCC)C(C)C(=O)OCC)C(C)C(=O)OCC` (centres undefined), the growth inhibition in assay [1] was 6%; in assay [4] it was 94% (active). Moreover, the inhibition in assay [2] is -15%; in assay [3], 6%. Further, the outcome in assay [5], in assay [6], in assay [7] and in assay [8] was inactive.
Take `Cc1cccc2[nH]c(-c3cccc(-c4cccc(NC(=O)c5cnccc5C(F)(F)F)c4)c3)nc12`: the growth inhibition is 47% in assay [1] and 98% (active) in assay [4]. In addition, the values for the inhibition in assay [2] and in assay [3] were 7% and -11%, respectively. For the same compound, the result in assay [5], in assay [6], in assay [7] and in assay [8] was inactive.
In the case of `CCCCCN1CCCC(CNS(=O)(=O)c2cccc(C(=O)Nc3ccc(C(F)(F)F)cc3)c2)C1` (centres undefined), the growth inhibition in assay [1] was 2%; in assay [4], 96% (active). Moreover, the inhibition in assay [2] is 27%; in assay [3], 4%. The result in assay [5], in assay [6], in assay [7] and in assay [8] was inactive.
With `Cc1[nH]c(C)c(-c2ccc(OCc3cc(C(F)(F)F)cc(C(F)(F)F)c3)nc2)c(=O)c1Br`, the growth inhibition in assay [1] was 96% (active); in assay [4], 98% (active). Moreover, the inhibition was 28% in assay [2] and -2% in assay [3]. For the same compound, the result in assay [5], in assay [6], in assay [7] and in assay [8] was inactive.
On to `CCN(CC)CCCOC(=O)c1ccc2c(c1)-c1ccc(C(=O)OCCCN(CC)CC)c3cccc-2c13`, for which the results for the growth inhibition in assay [1] and in assay [4] were 96% (active) and 98% (active), respectively. Further, the inhibition in assay [2] was 22%; in assay [3], -3%. In addition, the outcome in assay [5], in assay [6], in assay [7] and in assay [8] was inactive.
On to `Cc1[nH]c(C)c(-c2ccc(OCCn3cnc(Cl)c3Cl)cc2)c(=O)c1Br`, for which the results for the growth inhibition in assay [1] and in assay [4] were 35% and 95% (active), respectively. The inhibition in assay [2] and in assay [3] was 2% in each case. Besides, the outcome in assay [5], in assay [6], in assay [7] and in assay [8] was inactive.
Regarding `COc1ccc2nc3cc(Cl)ccc3c(Nc3ccc(Sc4ccc(Nc5c6ccc(Cl)cc6nc6ccc(OC)cc56)cc4)cc3)c2c1`, the figures for the growth inhibition in assay [1] and in assay [4] were 94% (active) and 92% (active), respectively. Further, the inhibition in assay [2] is 1%; in assay [3], -4%. Further, the result in assay [5], in assay [6], in assay [7] and in assay [8] was inactive.
For the compound `O=C(NCCCCN1CCC(O)(c2ccc(Cl)cc2)CC1)c1ccc(Br)cc1`, the growth inhibition in assay [1] was 48%; in assay [4], 82% (active). For the same compound, the inhibition in assay [2] was 41%; in assay [3], 4%. Moreover, the result in assay [5], in assay [6], in assay [7] and in assay [8] was inactive.
As to `CCOC(=O)c1c(CN2CCCC2)n(-c2ccccc2)c2cc(Br)c(O)cc12`, the results for the growth inhibition in assay [1] and in assay [4] were 53% (active) and 83% (active), respectively. Also, the inhibition in assay [2] and in assay [3] was -2% throughout. Further, the result in assay [5], in assay [6], in assay [7] and in assay [8] was inactive.
For `CN1CCN(CCCN(Cc2ccc(-c3cccc(CNCc4ccc5c(c4)OCO5)c3)cc2)C(=O)NCCc2ccccc2)CC1`, the values for the growth inhibition in assay [1] and in assay [4] were 85% (active) and 98% (active), respectively. Further, the inhibition in assay [2] was 36%; in assay [3], 3%. In addition, the outcome in assay [5], in assay [6], in assay [7] and in assay [8] was inactive.
Turning to `CCCNCc1ccc(-c2ccc(CN(CCOC)C(=O)c3ccco3)cc2)nc1`, the growth inhibition is 21% in assay [1] and 91% (active) in assay [4]. The inhibition in assay [2] was 1%; in assay [3], -7%. Besides, the outcome in assay [5], in assay [6], in assay [7] and in assay [8] was inactive.
`COC(=O)c1cccc(CNCc2cccc(-c3ccc(-c4nc5c(C)cccc5[nH]4)cc3)c2)c1`: the growth inhibition is 52% (active) in assay [1] and 102% (active) in assay [4]. The inhibition in assay [2] was 3%; in assay [3] it was 2%. Besides, the result in assay [5], in assay [6], in assay [7] and in assay [8] was inactive.
In the case of `COc1c(C(=O)NC2CCN(Cc3ccccc3)C2)cnc2ccccc12` (centres undefined), the values for the growth inhibition in assay [1] and in assay [4] were 12% and 86% (active), respectively. Besides, the inhibition in assay [2] was 2%; in assay [3] it was -4%. For the same compound, the result in assay [5], in assay [6], in assay [7] and in assay [8] was inactive.
